Assay results reported in PubChem BioAssay AID1159580 (chemical genetic matrix, 2015).
Values joined by “and” are separate entries in the source; they are usually repeats but may differ in a detail not shown here. Identical values can stand only once. Hit rate of the full screen: of about 5,500 compounds, about 2,000 (36%) were called active. Inconclusive results (about 18%) are left out. No stated cut-off is given here; in the data, active means normalized growth mostly below about 0.91 (no sharp cut-off); inconclusive means no clear call, values can overlap the other calls; inactive means mostly above about 0.92. The list shows a part of the results.

Assay: chemical genetic growth profiling, strain panel (AID 1159580);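 further: tested at 20 µM; growth read once vehicle control cultures reached saturation at 30 °C; 1 = growth at the plate median or of vehicle wells; lower values mean less growth of the strain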
Details: S. cerevisiae deletion strains, growth OD

Measured: normalized growth

CC1(C)S[C@@H]2[C@H](NC(=O)[C@H](N)c3ccccc3)C(=O)N2[C@H]1C(=O)O
inactive: locus YAL021C, strain ccr4, active compounds read low 0.98 | locus YAL026C, strain drs2, active compounds read low 0.971 | locus YAL030W, strain snc1, active compounds read low 0.987 | locus YBL061C, strain skt5, active compounds read low 0.973 | locus YBR009C, strain hhf1, active compounds read low 1 | locus YBR021W, strain FUR4, active compounds read low 1.01 | locus YBR023C, strain chs3, active compounds read low 0.967 | locus YBR171W, strain sec66, active compounds read low 0.977 | locus YBR229C, strain ROT2, active compounds read low 1.01 | locus YBR231C, strain swc5, active compounds read low 0.999 | locus YBR279W, strain paf1, active compounds read low 0.954 | locus YCL011C, strain gbp2, active compounds read low 0.95 | locus YCL016C, strain dcc1, active compounds read low 0.942 | locus YCL029C, strain bik1, active compounds read low 0.998 | locus YCL061C, strain MRC1, active compounds read low 0.973 | locus YCL069W, strain vba3, active compounds read low 0.98 | locus YCR088W, strain abp1, active compounds read low 0.975 | locus YDL005C, strain med2, active compounds read low 0.979 | locus YDL035C, strain GPR1, active compounds read low 1.02 | locus YDL040C, strain nat1, active compounds read low 0.971 | locus YDL074C, strain BRE1, active compounds read low 1.01 | locus YDL101C, strain DUN1, active compounds read low 1.01 | locus YDL134C, strain PPH21, active compounds read low 1.01 | locus YDL185W, strain tfp1, active compounds read low 1 | locus YDL192W, strain arf1, active compounds read low 1.03 | locus YDR001C, strain nth1, active compounds read low 0.971 | locus YDR069C, strain doa4, active compounds read low 0.965 | locus YDR101C, strain arx1, active compounds read low 1.01 | locus YDR137W, strain rgp1, active compounds read low 0.945 | locus YDR150W, strain NUM1, active compounds read low 1.02 | locus YDR159W, strain sac3, active compounds read low 0.981 | locus YDR162C, strain NBP2, active compounds read low 1.03 | locus YDR195W, strain ref2 0.961 | locus YDR297W, strain sur2, active compounds read low 0.976 | locus YDR318W, strain mcm21, active compounds read low 1.01 | locus YDR334W, strain swr1, active compounds read low 0.961 | locus YDR335W, strain msn5, active compounds read low 0.948 | locus YDR388W, active compounds read low 1 | locus YDR392W, strain spt3, active compounds read low 0.888 | locus YDR502C, strain sam2, active compounds read low 1.01 | locus YEL003W, strain gim4, active compounds read low 0.98 | locus YEL037C, strain rad23, active compounds read low 0.979 | locus YEL061C, strain CIN8 (second series), active compounds read low 0.97 | locus YEL061C, strain CIN8, active compounds read low 1.01 | locus YER015W, strain faa2, active compounds read low 0.961 | locus YER016W, strain bim1, active compounds read low 0.955 | locus YER110C, active compounds read low 0.991 | locus YER111C, strain swi4, active compounds read low 0.96 | locus YER155C, strain BEM2 (second series), active compounds read low 1.03 | locus YER155C, strain BEM2, active compounds read low 1 | locus YER167W, strain BCK2, active compounds read low 1.01 | locus YFR010W, strain ubp6, active compounds read low 0.996 | locus YGL078C, strain dbp3, active compounds read low 0.999 | locus YGL086W, strain mad1, active compounds read low 1 | locus YGL167C, strain pmr1, active compounds read low 0.987 | locus YGL173C, strain kem1, active compounds read low 0.984 | locus YGL227W, strain vid30, active compounds read low 0.974 | locus YGL240W, strain doc1, active compounds read low 0.991 | locus YGL248W, strain PDE1, active compounds read low 1.02 | locus YGL253W, strain hxk2, active compounds read low 0.944 | locus YGR135W, strain pre9, active compounds read low 1.01 | locus YGR229C, strain SMI1, active compounds read low 1.03 | locus YGR252W, strain gcn5, active compounds read low 1.03 | locus YHR013C, strain ard1, active compounds read low 0.938 | locus YHR027C, strain rpn1, active compounds read low 0.97 | locus YHR030C, strain SLT2, active compounds read low 1.01 and 1.03 | locus YHR079C, strain IRE1 (second series), active compounds read low 1 | locus YHR079C, strain IRE1, active compounds read low 1.03 | locus YHR094C, strain hxt1, active compounds read low 0.994 | locus YHR129C, strain ARP1, active compounds read low 1.01 | locus YHR142W, strain chs7, active compounds read low 0.924 | locus YHR200W, strain rpn10, active compounds read low 1 | locus YIL066C, strain RNR3, active compounds read low 1.03 | locus YIL073C, strain SPO22, active compounds read low 1.04 | locus YIL125W, strain kgd1, active compounds read low 1 | locus YIR030C, strain dcg1, active compounds read low 1.01 | locus YJL092W, strain hpr5, active compounds read low 0.973 | locus YJL095W, strain BCK1 (second series), active compounds read low 0.989 | locus YJL095W, strain BCK1, active compounds read low 1.01 and 1.04 | locus YJL115W, strain asf1, active compounds read low 0.94 | locus YJL129C, strain trk1, active compounds read low 0.913 | locus YJL134W, strain LCB3, active compounds read low 1.01 | locus YJL154C, strain vps35, active compounds read low 0.97 | locus YJL164C, strain tpk1, active compounds read low 0.977 | locus YJL166W, strain qcr8, active compounds read low 0.998 | locus YJL168C, strain set2, active compounds read low 1 | locus YJL187C, strain SWE1 (second series), active compounds read low 1 | locus YJL187C, strain SWE1, active compounds read low 0.988
